# Several values for one entry are separate records, joined by “and”; a condition that tells them apart may be missing. Equal entries are not always repeated. Compounds without any hit were thinned out: in the full panel of roughly 83,000, 20% have a hit.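 Single-dose data. Exposure time 48 hours. Values below 10 considered active.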 Activity calls are given as the source filed them.
# Test system: HL-60(TB) leukemia
# Experiment: NCI-60 one-dose screen, 48 h (100 = growth as untreated, 0 = no growth, -100 = all killed)
# Conditions: 10 µM unless noted
row,SMILES,growth
1,N=C(N=C(N)N)N1CCOCC1,100% (inactive) and 99.1% (inactive)
2,O=C(Nc1ccc(Cl)c(Cl)c1)Nc1ccc(Cl)c([N+](=O)[O-])c1,-39.9% (active)
3,O=C(Nc1cccc(-n2ccc3c(NC(=O)c4ccccc4)nccc32)c1)c1ccc(Cl)c(C(F)(F)F)c1,-32.3% (active) and 56.6% (inactive)
4,N/C(=C\C(=O)n1nc(-c2ccccc2)cc1N)c1ccccc1,1.71% (active)
5,Nc1c(C(=O)c2ccc(F)cc2)sc2nc3c(cc12)CCCC3,70.2% (inactive)
6,N#CC1=C(N)Oc2cc(N)ccc2C1c1cccnc1 (centres undefined),96.6% (inactive)
7,CC(C)(O)C1CCCN1C(=O)c1ccccc1I (centres undefined),89.3% (inactive)
8,COc1ccc(N=C2NN=C(c3ccc(F)cc3)CS2)cc1OC,84.5% (inactive)
9,NC1=NN(c2ccccc2)C(=O)/C1=C/c1ccc(Cl)cc1,104% (inactive)
10,OC(CC(c1ccccc1)c1cccc2ccccc12)(c1ccccc1)c1ccccc1 (centres undefined),99.1% (inactive) and 101% (inactive)
11,COc1ccc(C(=O)c2cc(OC)c3c(c2)OCO3)cc1O,13.4% (inactive)
12,COc1ccc(-c2nc3sccn3c2/C=C/C(=O)c2ccc3c(c2)OCO3)cc1,79.6% (inactive)
13,CCCOCC(O)CNCCN (centres undefined),99.8% (inactive)
14,Cc1cc(=O)[nH]c(O)c1C#N,109% (inactive) and 137% (inactive)
15,CCOC(=O)C(C#N)Cc1ccccc1 (centres undefined),104% (inactive)
16,O=C1N/C(=N\c2nnc(-c3ccc(O)cc3)s2)S/C1=C\c1ccccc1O,104% (inactive)
17,CC1CN(c2oc(-c3ccccc3)nc2C#N)CC(C)O1 (centres undefined),101% (inactive)
18,CC(=O)Nc1ccc(OC(C)=O)cc1,-9.02% (active) and 104% (inactive)
19,Cn1cc(C(=O)c2nc(-c3c[nH]c4ccccc34)no2)c2ccccc21,58.5% (inactive)
20,N#Cc1c(-c2cccs2)cc(-c2cccnc2)[nH]c1=O,97.6% (inactive)

row,SMILES,growth
1,N#C/C(=C\c1ccc[nH]1)c1cc2ccccc2[nH]1,64.8% (inactive)
2,NC1CCC(Nc2nc(NCc3ccc(-c4cccs4)nc3)c3ncn(C4CCCC4)c3n2)CC1 (centres undefined),-29.7% (active)
3,Nc1cc(N)c2cccnc2c1O,59.6% (inactive)
4,CN(C)CCN1CCN(c2ncccc2C2Nc3ccccc3-n3cccc32)CC1 (centres undefined),98.7% (inactive)
5,CCOC(=O)c1nnn(C(Cc2ccccc2Cl)C(=O)OCC)c1C (centres undefined),96.5% (inactive)
6,CN(C)CCCN1c2ccccc2Sc2ccc(Cl)cc21,107% (inactive) and 92.5% (inactive)
7,O=C(Nc1ccc(I)cc1F)c1cc(Br)ccc1O,-31.3% (active)
8,CC[C@@]1(O)C(=O)OCc2c1cc1n(c2=O)Cc2c-1nc1ccccc1c2/C=N/OC(C)(C)C,-29% (active)
9,COc1cc2cc(Oc3ccc(NC(=O)c4cccc(C(F)(F)F)c4)cc3)c(C)nc2cc1OC,27.8% (inactive)
10,Cc1nn(-c2ccccc2)c2nc(C)n(-c3ccc(Br)cc3)c(=O)c12,-5.26% (active)
11,COc1cc2c(cc1OC)C1(C)N(CC2)C(=O)OC1(C)C (centres undefined),-79.2% (active)
12,O=C(/C=C/c1ccc(Cl)s1)c1ccc(Cl)s1,119% (inactive) and 111% (inactive)
13,O=C(/C=C/c1ccccc1)c1ccc(Nc2nc(NCCO)nc(Nc3ccc(Cl)cc3)n2)cc1,101% (inactive)
14,CC(C)NCCCNC1=C(Cl)C(=O)c2ccccc2C1=O,11.5% (inactive)
15,CCc1ccc(Oc2cn[nH]c2-c2ccc(OCCc3ccc(F)cc3)cc2O)cc1,111% (inactive)
16,O=C1/C(=C/c2ccc3cccc(Cl)c3n2)SC(=S)N1CCc1ccc(O)cc1,32.4% (inactive)
17,CC(=O)c1cc2c(N)c(C(=O)Nc3ccccc3)sc2nc1C,55.6% (inactive)
18,O=C(c1ccccc1)C(CN1CCOCC1)c1ccccc1 (centres undefined),12.2% (inactive)
19,CC1(C)S(=O)(=O)OCCOS1(=O)=O,95.6% (inactive)
